Screens as filed in PubChem.
Shown are actives, neighbours in structure and some others; about 4.5% of the full set was active somewhere.
hgDAF-12 ag: hgDAF-12 agonism, primary luciferase screen | 370,000 compounds, 1.8% hits | activation, % at 6.8 µM | HEK293 GAL4-hgDAF12 UAS-luciferase reporter, agonist luminescence; normalized to butyrate control;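 active = activation above a cutoff set at the mean of all screened compounds plus 3 SD, cut at about 10% in these data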;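 also: 0% = DMSO wells and 100% = sodium butyrate wells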
hcDAF12 agonist: activators of H. contortus DAF-12 nuclear receptor | 370,000 compounds, 1.4% hits | activation, % at 6.8 µM | HEK293 hcDAF-12 lit1-tk-luc reporter, luminescence; 0% DMSO, 100% Δ7-dafachronic acid | AID 652067;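 active = activation above the mean of all tested compounds plus 3 SD, cut at about 5.5% in these data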;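 also: 100% = response to 3 µM Δ7-dafachronic acid high control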
DAX1 inh-1: inhibitors of DAX1 repression of SF-1 activated StAR promoter; HEK293T StAR-luciferase reporter, SF-1/DAX-1 repression relief; inhibition, % at 6.8 µM; 370,000 compounds, 1.1% hits; AID 652010;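 active = inhibition above the mean over all tested compounds plus 3 SD, cut at about 3.6% in these data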;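 also: 0% = DAX-1 cells with DMSO and 100% = cells lacking DAX-1 with DMSO; higher inhibition means more luminescence from relief of DAX-1 repression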
ssDAF12 agonist: activates DAF-12 receptor from parasite S. stercoralis; HEK293 ssDAF-12/GRIP1 lit1-tk-luc reporter, luminescence; % of 3 µM dafachronic acid response; activation, % at 6.8 µM; 370,000 compounds, 1% hits;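 active = activation above the mean over all tested compounds plus 3 SD, cut at about 0.9% in these data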;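 also: 0% = DMSO-only wells and 100% = 3 µM delta7-dafachronic acid wells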
FXN GAA850 act: frataxin GAA850 promoter activation; HEK293 lucGAA850 FXN promoter luciferase reporter, 24 h; percent of 10 µM SAHA response; activation, % at 6 µM; 360,000 compounds, 0.56% hits; AID 540364;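 active = activation above the average of all compounds screened plus 3 SD, cutoff fixed separately per campaign, cut at about 7.5% in these data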;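 also: 0% = DMSO wells and 100% = 10 µM SAHA wells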
DAX1 inh-2: inhibitors of human orphan nuclear receptor DAX1 (NR0B1). P51843. inhibition, % at 6.75 µM. AID 504766. 340,000 compounds, 0.99% hits. HEK293 Gal4-DAX1 luciferase reporter, luminescence;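 active = inhibition above the mean over all tested compounds plus 3 SD, cut at about 4.2% in these data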;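 also: 0% = DAX1-transfected cells with DMSO and 100% = empty-vector control cells with DMSO; inhibition shows as a rise in luminescence from relieved DAX1 repression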
Target sequence (P51843 207-470 limits assumed): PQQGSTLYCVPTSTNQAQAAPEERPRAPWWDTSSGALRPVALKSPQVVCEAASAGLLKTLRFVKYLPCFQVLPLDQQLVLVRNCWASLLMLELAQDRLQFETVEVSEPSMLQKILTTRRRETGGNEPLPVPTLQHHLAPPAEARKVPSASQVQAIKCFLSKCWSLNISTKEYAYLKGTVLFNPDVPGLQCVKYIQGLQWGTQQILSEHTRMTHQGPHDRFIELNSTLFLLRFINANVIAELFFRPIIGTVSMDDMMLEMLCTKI
DAX1 inh confirm: confirmation of human DAX1 (NR0B1) inhibitors. HEK293T StAR-promoter luciferase reporter, SF-1/DAX-1 repression. 2,400 compounds, 87% hits. inhibition, % at 6.8 µM. shares compounds with DAX1 inh-1. AID 652134;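 active = inhibition above the average of every tested compound plus 3 SD, cut at about 3.8% in these data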;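 also: 0% = DAX-1 cells with DMSO and 100% = no DAX-1 control cells with DMSO; active compounds raise luminescence by relieving repression of the StAR reporter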
Target sequence (P51843 whole entry, looked up): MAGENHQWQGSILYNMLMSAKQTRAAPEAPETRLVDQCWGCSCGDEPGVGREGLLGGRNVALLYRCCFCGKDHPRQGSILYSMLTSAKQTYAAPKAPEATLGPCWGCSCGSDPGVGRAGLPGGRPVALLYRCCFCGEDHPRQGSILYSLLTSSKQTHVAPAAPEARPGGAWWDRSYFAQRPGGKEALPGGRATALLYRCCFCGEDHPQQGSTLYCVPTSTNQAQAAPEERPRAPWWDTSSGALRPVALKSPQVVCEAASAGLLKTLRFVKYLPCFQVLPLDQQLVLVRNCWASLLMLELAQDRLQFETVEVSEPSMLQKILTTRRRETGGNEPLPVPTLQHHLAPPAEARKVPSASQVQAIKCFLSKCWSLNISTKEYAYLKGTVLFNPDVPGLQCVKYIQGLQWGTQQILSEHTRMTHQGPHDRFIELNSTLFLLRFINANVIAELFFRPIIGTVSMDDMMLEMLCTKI
SF1 mutant ctr: counter-screen for DAX1 inhibitors: nonselective inhibitors with SF-1 AF2 mutant | inhibition, % at 6.8 µM | shares compounds with DAX1 inh-1 | HEK293 StAR-luciferase, luminescence | 2,400 compounds, 78% hits;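 active = inhibition above the mean of all tested compounds plus 3 SD, cut at about 3% in these data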;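 also: 0% = DAX-1 transfected cells with DMSO and 100% = cells without DAX-1 with DMSO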
LXR ag: LXR-beta agonism as hcDAF-12 counter-screen; HEK293 Gal4-LXR tk-luc reporter, luminescence, 24 h; normalized: DMSO 0%, positive control 100%; 3,400 tested, under 10 active; AID 743027; shares compounds with hcDAF12 agonist; activation, % at 6.8 µM;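 active = mean percent activation of the reporter above a cutoff set as the average over tested compounds plus their standard deviation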
hcDAF12 ag: confirmation of H. contortus DAF-12 agonists | shares compounds with hcDAF12 agonist | HEK293 hcDAF-12 lit1-tk-luc reporter, luminescence; % of Δ7-dafachronic acid response | activation, % at 6.8 µM | 3,400 compounds, 61% hits | AID 743032;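 active = mean activation across triplicate tests above the threshold derived from the earlier primary screen, cut at about 5.5% in these data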;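 also: 0% = DMSO only wells and 100% = 3 µM Δ7-dafachronic acid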
hgDAF12 conf: confirmation of H. glycines DAF-12 agonists; HEK293 GAL4-hgDAF12 luciferase reporter, agonist mode; percent of butyrate response; activation, % at 6.8 µM; shares compounds with hgDAF-12 ag; 3,300 compounds, 80% hits;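 active = mean activation over triplicate wells above the hit cutoff derived from the earlier primary screen, cut at about 11% in these data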;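 also: 0% = DMSO low control and 100% = 2 mM sodium butyrate high control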
LXR ag 2: LXR-beta agonism as DAF-12 counter-screen. AID 743051. 3,300 tested, under 10 active. shares compounds with hgDAF-12 ag. HEK293 Gal4-LXR luciferase reporter, 24 h. activation, % at 6.8 µM;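 active = mean activation of the triplicate above a set limit carried over from the primary screen, none filed active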
Starred values were filed as active, the others as inactive.

Results for Cc1cccc(-n2ncc3c(NCc4cccnc4)ncnc32)c1 ?
hgDAF-12 ag: 13*; hcDAF12 agonist: -1; DAX1 inh-1: 4.7*; ssDAF12 agonist: -1; FXN GAA850 act: 4; DAX1 inh-2: 2; DAX1 inh confirm: 8.1*; SF1 mutant ctr: 4.2*; hgDAF12 conf: 12*; LXR ag 2: 0

How did O=C(Nc1ncccc1O)c1cc2ccccc2o1 do in these assays?
hgDAF-12 ag: 39*; hcDAF12 agonist: 8.6*; DAX1 inh-1: 27*; ssDAF12 agonist: 1; FXN GAA850 act: 2; DAX1 inh-2: 1; DAX1 inh confirm: 27*; SF1 mutant ctr: 14*; LXR ag: 1; hcDAF12 ag: 5; hgDAF12 conf: 29*; LXR ag 2: 1

What do the screens show for `c1ccc2c(c1)CC/C2=N/Nc1nc2ccccc2[nH]1`?
hgDAF-12 ag: 14*; hcDAF12 agonist: 5; DAX1 inh-1: 7.3*; ssDAF12 agonist: 0; FXN GAA850 act: 6; DAX1 inh-2: 2; DAX1 inh confirm: 11*; SF1 mutant ctr: 11*; hgDAF12 conf: 10; LXR ag 2: 1

How did O=C(CCc1ccccc1)N[C@H]1[C@H](OCc2ccccc2)CCC[C@@]12C(=O)N(Cc1ccccc1)c1ccc(-c3cnccn3)cc12 do in these assays?
hgDAF-12 ag: -2; hcDAF12 agonist: -3; DAX1 inh-1: -2; ssDAF12 agonist: -1

What do the screens show for `COc1ccc(/C=N/Nc2nc3ccccc3o2)cc1O`?
hgDAF-12 ag: 15*; hcDAF12 agonist: 12*; DAX1 inh-1: 5.5*; ssDAF12 agonist: 1; FXN GAA850 act: -2; DAX1 inh-2: 0; DAX1 inh confirm: 5.4*; SF1 mutant ctr: 2; LXR ag: 1; hcDAF12 ag: 6.6*; hgDAF12 conf: 7; LXR ag 2: 1

How did CCCCNC(=O)C[C@H]1C[C@@]2(C(=O)OC)C(=C[C@H](COCc3ccccc3)O[C@@H]2C)N(Cc2cccc3ccccc23)C1=O do in these assays?
hgDAF-12 ag: 0; hcDAF12 agonist: -1; DAX1 inh-1: -1; ssDAF12 agonist: -1

Results for C/C(=N/NC(=O)c1ccccn1)c1ccco1 ?
hgDAF-12 ag: 13*; hcDAF12 agonist: 3; DAX1 inh-1: 5.5*; ssDAF12 agonist: 1; FXN GAA850 act: 2; DAX1 inh-2: 0; DAX1 inh confirm: 8.1*; SF1 mutant ctr: 4.0*; hgDAF12 conf: 13*; LXR ag 2: 1

How did O=C1NC[C@@H](CCCCN2C[C@H](Cc3ccccc3)N(CCc3ccccc3)C(=O)C2=O)N(Cc2ccccc2)C1=O do in these assays?
hgDAF-12 ag: -1; hcDAF12 agonist: -1; DAX1 inh-1: -1; ssDAF12 agonist: -1

How did CCN(CC(=O)Nc1ccccc1-c1ccccc1)Cc1nc2ccccc2c(=O)[nH]1 do in these assays?
hgDAF-12 ag: 1; hcDAF12 agonist: -1; DAX1 inh-1: -4; ssDAF12 agonist: -2; FXN GAA850 act: -4; DAX1 inh-2: -1

How did O=S(=O)(c1ccccc1)N1CCN(CC2CC3C=CC2C3)CC1 (stereo not given) do in these assays?
hgDAF-12 ag: -1; hcDAF12 agonist: -1; DAX1 inh-1: 0; ssDAF12 agonist: -2; FXN GAA850 act: 0; DAX1 inh-2: -1

What do the screens show for `COc1cccc(-c2cnc3c(NC=O)cc(-c4ccc(O)c(OC)c4)cn23)c1`?
hgDAF-12 ag: -2; hcDAF12 agonist: -2; DAX1 inh-1: -1; ssDAF12 agonist: -1; FXN GAA850 act: 4

Results for O=C1OC(COCC#Cc2ccccc2)CN1c1ccccc1 (stereo not given) ?
hgDAF-12 ag: 0; hcDAF12 agonist: 0; DAX1 inh-1: -1; ssDAF12 agonist: -1; FXN GAA850 act: -2; DAX1 inh-2: 0

How did Cc1cc(/C=C(\C#N)C(=O)Nc2ccccc2F)c(C)[nH]1 do in these assays?
hgDAF-12 ag: 17*; hcDAF12 agonist: 5; DAX1 inh-1: 12*; ssDAF12 agonist: 0; FXN GAA850 act: 4; DAX1 inh-2: 2; DAX1 inh confirm: 15*; SF1 mutant ctr: 5.5*; hgDAF12 conf: 16*; LXR ag 2: 1

What do the screens show for `Nc1nc(-c2ccc3ccccc3c2)cs1`?
hgDAF-12 ag: 18*; hcDAF12 agonist: 6.4*; DAX1 inh-1: 12*; ssDAF12 agonist: 0; FXN GAA850 act: 7; DAX1 inh-2: 1; DAX1 inh confirm: 9.9*; SF1 mutant ctr: 7.5*; hgDAF12 conf: 15*; LXR ag 2: 1

How did Cc1noc(C)c1C(=O)Nc1sc2c(c1C(N)=O)CCCCC2 do in these assays?
hgDAF-12 ag: 1; hcDAF12 agonist: 0; DAX1 inh-1: 0; ssDAF12 agonist: -2; FXN GAA850 act: 3; DAX1 inh-2: 0

What do the screens show for `Cc1ccc2nc(-c3cccc(N)c3)oc2c1`?
hgDAF-12 ag: 15*; hcDAF12 agonist: 6.4*; DAX1 inh-1: 5.4*; ssDAF12 agonist: 0; FXN GAA850 act: 0; DAX1 inh-2: 0; DAX1 inh confirm: 15*; SF1 mutant ctr: 6.8*; hgDAF12 conf: 16*; LXR ag 2: 1

How did CCN(C(=O)CSc1nnc(-c2cccc(Cl)c2)n1N)c1c(N)n(Cc2ccccc2)c(=O)[nH]c1=O do in these assays?
hgDAF-12 ag: 2; hcDAF12 agonist: -1; DAX1 inh-1: -1; ssDAF12 agonist: -1; FXN GAA850 act: 0; DAX1 inh-2: 3
